This passage reports outcome and AC50 results from PubChem BioAssay (EPA / NIEHS).

SMILES strings stand for the structures. Active and inactive are the calls of the source. How the source made its calls: active means hit-call score of the fitted dose curve at least 0.9, where 1 is the maximum; inconclusive means response in the unintended direction; inactive means score below 0.9.

Sequence of PGR (gene 5241) (P06401 whole entry, looked up): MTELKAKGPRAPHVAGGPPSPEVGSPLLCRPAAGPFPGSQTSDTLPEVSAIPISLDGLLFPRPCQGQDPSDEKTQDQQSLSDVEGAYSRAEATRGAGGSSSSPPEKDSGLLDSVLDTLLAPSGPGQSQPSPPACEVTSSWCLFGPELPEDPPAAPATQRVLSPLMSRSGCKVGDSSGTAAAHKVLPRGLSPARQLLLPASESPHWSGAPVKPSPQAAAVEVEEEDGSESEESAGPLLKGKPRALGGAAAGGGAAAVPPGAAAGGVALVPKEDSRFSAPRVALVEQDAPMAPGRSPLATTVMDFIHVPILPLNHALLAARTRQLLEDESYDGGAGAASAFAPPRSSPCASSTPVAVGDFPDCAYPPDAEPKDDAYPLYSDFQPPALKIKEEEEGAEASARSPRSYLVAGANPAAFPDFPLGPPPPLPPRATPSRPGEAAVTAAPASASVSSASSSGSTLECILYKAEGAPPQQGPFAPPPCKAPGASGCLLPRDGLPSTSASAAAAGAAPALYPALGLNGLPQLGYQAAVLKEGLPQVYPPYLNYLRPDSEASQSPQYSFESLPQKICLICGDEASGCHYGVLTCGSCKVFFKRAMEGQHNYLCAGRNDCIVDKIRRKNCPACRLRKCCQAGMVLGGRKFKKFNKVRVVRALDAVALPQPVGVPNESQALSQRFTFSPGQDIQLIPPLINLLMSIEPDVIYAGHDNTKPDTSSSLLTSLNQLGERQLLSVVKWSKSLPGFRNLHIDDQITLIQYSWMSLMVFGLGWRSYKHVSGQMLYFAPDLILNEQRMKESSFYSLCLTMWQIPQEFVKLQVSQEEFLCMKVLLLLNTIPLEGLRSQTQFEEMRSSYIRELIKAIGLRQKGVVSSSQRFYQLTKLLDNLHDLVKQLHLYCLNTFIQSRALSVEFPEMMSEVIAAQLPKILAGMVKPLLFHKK

System in the first test: not listed separately
The test can be described thus: CPHEA_Stoker_NIS_Cytotoxicity: Cytotoxicity Assessment for CPHEA's Radioactive Iodide Uptake (RAIU) Assay for Sodium/Iodide Symporter (NIS) Inhibition, Stoker and Laws Labs (AID 2283897).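 On AC50: active means loss of ATP signal versus DMSO meaning cytotoxicity.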 In a few lines: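 Viability in hNIS-HEK293T-EPA cells is scored as a drop in luciferase-detected ATP following 2-hour room-temperature exposure (0.001–100uM; triplicate wells, three cell passages), with DMSO as negative control.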
Take `O=C1OC2(c3ccccc31)c1cc(Br)c(O)c(Br)c1Oc1c2cc(Br)c(O)c1Br`: the outcome was inactive.
Take `Cc1cc(CCN2CCN(c3nsc4ccccc34)CC2)cc2c1NC(=O)CC2(C)C`: the AC50 (usually the concentration giving half of the maximal activity seen) was 9.92 µM (active).
In the case of `CC(=O)NC1(c2cccc(F)c2)CCN(CC[C@@]2(c3ccc(Cl)c(Cl)c3)CN(c3ccccc3)C(=O)CO2)CC1`, the result was inactive.
On to `CCCCCCCCCCCCN1CCCC1=O`, for which the outcome was inactive.
The same measure, in the same setting: in the case of `O=C(O)Cc1cc(I)c(Oc2cc(I)c(O)c(I)c2)c(I)c1` it was “inactive”; in that of `c1ccc2c(c1)Cc1ccccc1-2`, “inactive”.
In the case of `c1ccc2cc3c(ccc4ccccc43)cc2c1`, the result was inactive.
In the case of `Oc1cc2ccccc2c2ccccc12`, the result was inactive.
Same read-out and setting: in the case of `CC[C@H](C)[C@@H](C(=O)O)n1sc2ccccc2c1=O` it was “inactive”; in that of `CN1CCN(c2ccccc2/C=C2\SCCN(c3ccc(Cl)c(Cl)c3)C2=O)CC1`, “inactive”; in that of `CCCCCCCCCCCCc1ccccc1S(=O)(=O)O`, “inactive”.
`O=C(O)c1ccccc1C(c1ccc(O)cc1)c1ccc(O)cc1`: the result was inactive.
Regarding `CC(C)(C)c1cccc(C(C)(C)C)c1O`, the result was inactive.
For `O=C(OCCOCCOC(=O)c1ccccc1)c1ccccc1`, the outcome was inactive.
As for `CC(C)(C)c1ccc(O)c(C(C)(C)C)c1`, the AC50 is 9.92 µM (active).
On to `c1ccc2c(c1)ccc1ccccc12`, for which the result was inactive.
As for `Cc1oc(-c2ccccc2)nc1CCOc1ccc(C[C@H](Nc2ccccc2C(=O)c2ccccc2)C(=O)O)cc1`, the half-maximal activity concentration (AC50) is 9.21 µM (active).
On to `CC[C@H](c1ccc(O)cc1)[C@@H](CC)c1ccc(O)cc1`, for which the AC50 is 9.92 µM (active).
For `CCCCCCCCCCCCCC[N+](C)(C)C`, the result was inactive.
Regarding `NC(=O)N1C(=O)C(C(=O)c2cc(Cl)cs2)c2cc(F)c(Cl)cc21` (stereo not drawn), the outcome was inactive.
On to `CCc1ccc(CCOc2ccc(CC3SC(=O)NC3=O)cc2)nc1` (stereo not drawn), for which the result was inactive.
Take `CC1=C(/C=C/C(C)=C/C=C/C(C)=C/C(=O)O)C(C)(C)CCC1`: the outcome was inactive.
Same read-out and setting: in the case of `ClC1=C(Cl)C(Cl)(Cl)C(Cl)=C1Cl` it was “inactive”; in that of `CC#C[C@]1(O)CC[C@H]2[C@@H]3CCC4=CC(=O)CCC4=C3[C@@H](c3ccc(N(C)C)cc3)C[C@@]21C`, “inactive”; in that of `CCC(=C(c1ccc(O)cc1)c1ccc(OCCN(C)C)cc1)c1ccccc1`, “inactive”.

Another test deals with PGR (gene 5241) (UniProt P06401). The test can be described thus: TOX21_PR_BLA_Followup_Antagonist_ratio: Tox21 HEK293 Progesterone Receptor (PR) Antagonism Beta-lactamase Follow-Up Assay, Ratio (AID 2283934).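 Further: PR-UAS-bla HEK293T cells stimulated with 1 nM R5020 agonist for 16 hr.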 Put shortly:
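Cells are plated, rested 6 hr, then dosed with test compound in DMSO and challenged with 1 nM promegestone. After 16 hr incubation, substrate loading for 2 h at room temperature precedes fluorescence reading; viability is measured in the same wells.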
Consider `c1ccc2cc3c(ccc4ccccc43)cc2c1`, for which the AC50 is 21.8 µM (active).
As to `C[C@@H]1C[C@H]2[C@@H]3CCC4=CC(=O)C=C[C@]4(C)[C@@]3(F)[C@@H](O)C[C@]2(C)[C@@]1(O)C(=O)COP(=O)(O)O`, the outcome was inactive.
Take `CC[C@H](c1ccc(O)cc1)[C@@H](CC)c1ccc(O)cc1`: the AC50 is 9.17 µM (active).
